IMPase cell inh = IMPase inhibition in cells; CHO-M1 cells, IP1 accumulation, HTRF TR-FRET ratio; 120,000 tested, under 10 active; inhibition (IP1 accumulation), % at 46.1 µM; P97697; active = well fitted curve in the direction sought with a large enough effect in the signal ratio, not every such curve was filed as active; inconclusive = small, poorly fitted or top-dose-only effect, or a change in a side signal; inactive = no such curve, though single readings can be large or run the other way; the % refers to the signal ratio;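 note: cells stimulated with carbachol in lithium chloride buffer; plate controls were DMSO basal wells for no effect and reference inhibitor wells for full effect; higher means more IMPase inhibition seen as more IP1 and lower FRET ratio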
Target sequence (P97697 whole entry, looked up): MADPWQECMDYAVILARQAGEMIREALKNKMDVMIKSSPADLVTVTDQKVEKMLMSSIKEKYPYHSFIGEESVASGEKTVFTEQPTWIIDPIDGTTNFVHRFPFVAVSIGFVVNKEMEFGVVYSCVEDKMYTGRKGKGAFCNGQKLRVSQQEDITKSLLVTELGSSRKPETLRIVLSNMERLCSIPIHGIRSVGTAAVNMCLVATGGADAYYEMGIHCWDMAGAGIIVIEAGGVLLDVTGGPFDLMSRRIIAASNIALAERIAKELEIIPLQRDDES
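In this qHTS, compounds (final up to 46 uM) act on CHO-M1 cells that are then activated through the M1 receptor with carbachol, in pH 7.4 buffer containing 50 mM LiCl, for 30 min. IP1 accumulation is quantified by the IP-One immunoassay.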
IMPase Li cell = cell-permeable IMPase inhibitors with lithium potentiation. CHO-M1 cells, IP1 TR-FRET (IP-One), carbachol + lithium. Potency, µM (series often up to 59.4 µM), inactives show at the highest dose activity, negative = IMPase inhibition, actives largely listed as inhibitors. hit rate 0.35% among 210,000;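 note: IP1 builds up when IMPase is blocked and the TR-FRET signal falls; potency is the fitted concentration of half-maximal effect; plate controls were basal vehicle for no effect and high inhibitor control for full effect; nearly all actives have a fitted effect of over 50% in size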
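Steps: plate 2000 CHO-M1 cells per well and culture 16–30 h; add compound and lithium; incubate 30 min, 37C; add d2-IP1 tracer and Eu cryptate anti-IP1 antibody in lysis buffer; read after 10 min at room temperature.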
NPSR antag = antagonists of human neuropeptide S receptor cAMP signaling | CHO-NPSR cells, cAMP TR-FRET, antagonist mode | Potency, µM (doses to about 38.3 µM), for inactives: at the highest dose activity change, negative = inhibition, most hits filed as inhibitors | hit rate 1% among 220,000 | Q6W5P4; note: potency is the fitted concentration of half-maximal effect; nearly all actives have a fitted effect of over 50% in size
Target sequence (Q6W5P4 whole entry, looked up): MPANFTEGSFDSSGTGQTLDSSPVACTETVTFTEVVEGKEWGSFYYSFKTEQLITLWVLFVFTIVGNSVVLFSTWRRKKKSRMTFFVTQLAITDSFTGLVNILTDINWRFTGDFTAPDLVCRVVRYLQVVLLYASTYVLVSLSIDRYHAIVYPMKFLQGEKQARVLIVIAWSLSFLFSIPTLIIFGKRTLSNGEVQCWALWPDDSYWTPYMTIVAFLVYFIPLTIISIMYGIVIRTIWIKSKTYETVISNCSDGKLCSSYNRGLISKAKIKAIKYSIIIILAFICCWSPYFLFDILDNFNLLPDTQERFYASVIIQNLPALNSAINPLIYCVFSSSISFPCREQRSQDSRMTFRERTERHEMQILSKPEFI
An asterisk follows results filed as active; ? = inconclusive; nt = no result shown; [ ] = another dose, or the depositor's remark. The entries come from a sample that favours hits as a whole. Unless noted, calls come from the whole dose curve; as a rule, active = well fitted curve in the direction sought with a large enough effect; inconclusive = small, poorly fitted or top-dose-only effect, or another doubt; inactive = no such curve, though single readings can be large; an effect the other way counts as inactive or inconclusive. Unless noted, % is set by controls: 0 for no effect and ±100 for the full control effect.

SMILES | IMPase cell inh | IMPase Li cell | NPSR antag
COc1ccccc1N1CCN(Cc2ccc(O)c3ncccc23)CC1 | 9.4 | 65.5%[38.3 µM] | 3.98µM*
Cc1ccc(S(=O)(=O)NCC(=O)OCC(=O)c2ccc(Br)s2)cc1 | ? | 10µM* | 23.0%[46.1 µM]
CCOC(=O)N1CCN(c2cc(NCCO)c([N+](=O)[O-])c3nonc23)CC1 | nt | 1.9% | -5.8%
CCOC(=O)C1(Cc2ccccc2C(F)(F)F)CCN(C2CCN(C(C)C)CC2)CC1 | nt | 5.5% | 14.8%
CCCC(=O)O[C@]1(C(=O)CCl)[C@@H](C)C[C@H]2[C@@H]3CCC4=CC(=O)C=C[C@]4(C)[C@@]3(F)C(=O)C[C@@]21C | nt | 11.6% | 3.16µM*
CCN1C=C(Cc2ccc(F)cc2)C2=C(C1)C(c1ccc(F)cc1)C(C#N)=C(N)O2 (centres undefined) | 1.1 | 38.6%[38.3 µM] | 10µM*
COc1ccc2cc(CN(CC3COCCO3)S(=O)(=O)c3c(C)cc(C)cc3C)c(=O)[nH]c2c1 (centres undefined) | 3.6 | -16.4%[38.3 µM] | 1.7%[46.1 µM]
COC(=O)C1=C(C)NC(C)=C(C(=O)OCCCN2CCC(c3ccccc3)(c3ccccc3)CC2)C1c1cccc([N+](=O)[O-])c1 (centres undefined) | nt | 30.1% | nt
Cc1ccc(C(O)C2=CCCC2=O)cc1 (centres undefined) | nt | 6.5% | nt
COc1ccc(-c2[nH]nc3c2C(c2ccc(OC(=O)N4CCOCC4)cc2)C(C#N)=C(N)O3)cc1 (centres undefined) | 2.3 | 6.7%[38.3 µM] | 12.6µM*
CCC(C)(C)NC(=O)C(c1cccnc1)N(C(=O)c1csnn1)c1ccc(C)cc1 (centres undefined) | nt | 12.2% | -15.6%
COc1cccc(N2CCN(c3ncnc4c3cnn4-c3ccc(C)cc3C)CC2)c1 | 13.7 | 30.1%[38.3 µM] | 10µM*
CC1(C)OCC(CSC2=C(SCC3COC(C)(C)O3)C(=O)c3ncccc3C2=O)O1 (centres undefined) | nt | 48.7% | nt
COc1ccc(CCn2c(SCC(=O)Nc3cc(C)on3)nc3ccccc3c2=O)cc1OC | -3.4 | -7.6%[38.3 µM] | -0.6%[46.1 µM]
N/C(=N\O)c1cn([C@@H]2O[C@@H](CO)[C@H](O)[C@@H]2O)c2ncnc(NO)c12 | nt | 7.5% | nt
CCC(=O)N=c1sc2c(C)cc(C)cc2n1CC(=O)OC | 7.5 | 12.6µM* | ?
CN1CCN(C(=O)c2ccc3c(=O)n(-c4ccc(F)cc4)c(=S)[nH]c3c2)CC1 | nt | ? | -11.0%
CN1CCN(C2=C(NS(=O)(=O)c3cccs3)C(=O)c3ccccc3C2=O)CC1 | nt | nt | -50.5%
O=C(NCCSCc1ccccc1)c1ccc(C2SCC(=O)N2Cc2ccccc2)cc1 (centres undefined) | 12.0 | 37.7%[38.3 µM] | -29.0%[46.1 µM]
Cc1nnc(SCC(=O)Nc2nsc(-c3ccccc3)n2)s1 | -13.1 | 7.1%[38.3 µM] | -9.1%[46.1 µM]
CCOc1cc(/C=C\[N+](=O)[O-])ccc1OCC(=O)Nc1ccccc1C | 6.4 | 6.1%[38.3 µM] | 3.98µM*
O=C(Nc1ccc([N+](=O)[O-])cc1)Nc1ccc(OC(F)F)c(Cl)c1 | nt | 8.5% | 10µM*
COc1ccc(S(=O)(=O)N(CCO)c2ccccc2CN(C)CC=Cc2ccc(Cl)cc2)cc1 | nt | 29.0% | nt
COc1ccc(NC(=O)CSc2nnc3scc(-c4ccc(Cl)cc4)n23)cc1 | 2.1 | nt | nt
NC1=Nc2cccc3cccc1c23 | nt | -3.0% | -38.4%
SMILES | IMPase cell inh | IMPase Li cell | NPSR antag
CC(C)C[C@H](NC(=O)c1nc[nH]c1C(=O)N[C@@H](CCCCNC(=O)OC(C)(C)C)C(=O)OC(C)(C)C)C(=O)OC(C)(C)C | nt | nt | 10µM*
CCOc1cccc(NC(=O)CSc2nc(C)c3c(c2C#N)CCCC3)c1 | ? | 3.98µM* | 5.3%[46.1 µM]
c1ccc(Nc2nc(-c3ccccn3)cs2)cc1 | -0.4 | -7.5%[38.3 µM] | ?
O=C(CSc1nnc2n(C3CCCC3)c(=O)c3ccccc3n12)N1CCCCCC1 | -0.8 | 30.2%[38.3 µM] | -17.4%[46.1 µM]
COc1ccc([C@H]2[C@H](C(=O)OC(C)(C)C)N3N=Cc4ccccc4C3C23C(=O)c2ccccc2C3=O)c(OC)c1 (some centres undefined) | nt | 4.6% | -21.1%
CCN1/C(=C/c2ccc3cc(C)cc(C)c3[n+]2CC)Sc2cc(C)ccc21 | nt | 11.2µM* | -39.9%
Cc1nc(SCC(=O)Nc2ccc3c(c2)OCO3)c(C#N)c2c1CCCC2 | -1.4 | 46.4%[38.3 µM] | ?
CC1=CS/C(=C(/C#N)C(=O)NCc2ccco2)N1c1ccccc1 | -1.0 | -1.6%[38.3 µM] | -10.2%[46.1 µM]
O=C(c1ccccc1)c1sc(N2CCCCCC2)nc1-c1ccccc1 | 3.5 | 14.5%[38.3 µM] | ?
COC(=O)c1cc(Br)c(=O)n(-c2cc(C)on2)c1 | ? | 10µM* | 14.6%[46.1 µM]
CN1CCc2cc3c(cc2[C@@H]1[C@@H]1C(=O)Oc2c1ccc1c2OCO1)OCO3 | -2.4 | 24.0% | nt
Cc1ccc2oc(-c3cccc(NC(=S)NC(=O)c4cccs4)c3)nc2c1 | nt | 3.8% | -24.9%
Cc1cc(SCCC(=O)O)nc2c(C)cccc12 | ? | 10µM* | ?
CC(=O)OCCNc1cc(N2CCN(C)CC2)c2noc3c2c1C(=O)c1ccccc1-3 | 41.5 | 52.8% | 10µM*
CCn1c2ccccc2c2cc(CN3CCN(Cc4ccc(Br)cc4)CC3)ccc21 | 1.2 | nt | nt
Cc1nn(-c2ccccc2)c2nc(C(Cl)(Cl)Cl)[nH]c(=O)c12 | nt | nt | -13.0%
CCOC(=O)c1sc(=NC(=O)c2ccc(C)c(C)c2)n(C)c1C | nt | -12.7% | 31.6%
CCOC(=O)c1sc2nc(NC(=O)C3CCCCC3)sc2c1C | -2.9 | ? | -1.7%[46.1 µM]
Oc1ccc(Nc2nc3ccccc3nc2Nc2ccc(O)cc2)cc1 | 9.4 | 32.3%[38.3 µM] | 10µM*
NNC(=O)c1ccc(CSc2cccc3cccnc23)cc1 | nt | -4.1% | 6.0%
CC1=C(C)/C(=N\OS(=O)(=O)c2ccc(C)cc2)C=CC1=O | nt | 24.9% | ?
CCOC(=O)c1c(C)[nH]sc1=S | ? | 14.1µM* | ?
COc1ccc(CC(=O)Nc2ccc(N3CCN(c4ccc(OC)cc4)CC3)c(C#N)c2)cc1 | 6.9 | ? | 3.6%[46.1 µM]
Nc1cccc2nsnc12 | nt | nt | -2.0%
O=C(C[N+]12CN3CN(CN(C3)C1)C2)c1ccc(-c2ccccc2)cc1 | nt | -3.4% | nt
SMILES | IMPase cell inh | IMPase Li cell | NPSR antag
CNS(=O)(=O)c1ccccc1C(=N)c1ccccc1 | nt | -2.1% | nt
COC(=O)c1cc(Br)c(=O)n(-c2ccc(C(C)=O)cc2)c1 | -5.4 | -20.0%[38.3 µM] | 3.6%[46.1 µM]
COC(=O)C1=C(C(=O)OC)SC(=C2C(=S)C(C)(C)N(C(=O)C(C)C)c3ccccc32)S1 | 9.1 | 54.0%[38.3 µM] | 10µM*
O=C(Cn1cncn1)NCCCc1ccccc1 | nt | 6.8% | 4.7%
COc1ccc(C(=O)OCc2cc3cccc(C)c3[nH]c2=O)cc1 | 6.2 | 10µM* | -6.7%[46.1 µM]
COc1ccc2c(c1)C(c1ccccc1OC)CC(=O)O2 (centres undefined) | nt | 0.6% | nt
CCN1/C(=C/c2ccc3cccc(C)c3[n+]2CC)Sc2ccccc21 | -13.8 | -10.0%[38.3 µM] | 10µM*
CCCCCCCCCC(=O)N[C@@H](CN1CCOCC1)[C@@H](O)c1ccccc1 | -0.3 | nt | nt
O=C(O)c1nnsc1COCc1ccccc1 | nt | -0.5% | nt
